# An excerpt weighted towards active compounds, which were near 10% of everything screened.
# BAZ2B block: qHTS Assay for Inhibitors of BAZ2B | Potency, µM (top dose mostly 114 µM), for inactives: top-dose activity change, negative = inhibition, usual class: inhibitors | Bromodomain adjacent to zinc finger domain protein 2B (Homo sapiens), Q9UIF8 | actives 4.4% (n = 360,000) | AlphaScreen BAZ2B-H3K14Ac peptide displacement; also: % is scaled to controls: 0 for no effect and ±100 for the full control effect; nearly all actives have a fitted effect of over 60% in size
#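 AlphaScreen displacement: compounds (up to 110uM) incubated 30 min at room temperature with a preformed 50 nM BAZ2B/50 nM biotinylated H3K14Ac peptide complex in PBS pH 7.4 with Tween-20. Donor and acceptor beads at 10 ug/mL final added, 20 min light-protected before reading.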
# G9a inh: qHTS Assay for Inhibitors of Histone Lysine Methyltransferase G9a. G9a H3K9 monomethylation, AlphaScreen, 2 h. Potency, µM (titrated, usually from 102 µM), for the others: at the top dose activity, negative = inhibition, hits mostly inhibitors. actives 8.8% (n = 350,000); also: % is scaled to controls: 0 for no effect and ±100 for the full control effect; nearly all actives have a fitted effect of over 75% in size
#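 AlphaScreen detection with an anti-monomethyl H3K9 antibody quantified product after a 2 h room-temperature reaction containing 500 nM biotinylated H3K9 peptide, 20 µM SAM and 20 nM enzyme, which had been preincubated 15 min with compound.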
# HP1b chromo inh: HTS for Inhibitors of HP1-beta Chromodomain Interactions with Methylated Histone Tails; Chromobox protein homolog 1 (Homo sapiens), P83916; AlphaScreen HP1-beta / biotin-H3K9me3 peptide binding; Potency, µM (titrated, usually from 114 µM), inactives show top-dose activity change, negative = inhibition, usual class: inhibitors; actives 0.56% (n = 390,000); AID 540317, 2011; also: nearly all actives have a fitted effect of over 70% in size
#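 Compound inhibition of the preformed complex between 50 nM HP1-beta and 50 nM biotinylated H3K9me3 peptide was read by AlphaScreen. Buffer was PBS pH 7.4 with 0.01% Tween-20. Incubations ran 30 min at room temperature, with 10 ug/mL donor/acceptor beads.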
# GLS inhibitor: qHTS for Inhibitors of Glutaminase (GLS); Glutaminase kidney isoform, mitochondrial (Homo sapiens), O94925; GLS enzymatic activity, qHTS titration; Potency, µM (titrated, usually from 45.5 µM), without a hit: at the top dose activity change, negative = inhibition, usual class: inhibitors; actives 0.21% (n = 410,000); also: % is scaled to controls: 0 for no effect and ±100 for the full control effect
# Target sequence (O94925 whole entry, looked up, canonical isoform): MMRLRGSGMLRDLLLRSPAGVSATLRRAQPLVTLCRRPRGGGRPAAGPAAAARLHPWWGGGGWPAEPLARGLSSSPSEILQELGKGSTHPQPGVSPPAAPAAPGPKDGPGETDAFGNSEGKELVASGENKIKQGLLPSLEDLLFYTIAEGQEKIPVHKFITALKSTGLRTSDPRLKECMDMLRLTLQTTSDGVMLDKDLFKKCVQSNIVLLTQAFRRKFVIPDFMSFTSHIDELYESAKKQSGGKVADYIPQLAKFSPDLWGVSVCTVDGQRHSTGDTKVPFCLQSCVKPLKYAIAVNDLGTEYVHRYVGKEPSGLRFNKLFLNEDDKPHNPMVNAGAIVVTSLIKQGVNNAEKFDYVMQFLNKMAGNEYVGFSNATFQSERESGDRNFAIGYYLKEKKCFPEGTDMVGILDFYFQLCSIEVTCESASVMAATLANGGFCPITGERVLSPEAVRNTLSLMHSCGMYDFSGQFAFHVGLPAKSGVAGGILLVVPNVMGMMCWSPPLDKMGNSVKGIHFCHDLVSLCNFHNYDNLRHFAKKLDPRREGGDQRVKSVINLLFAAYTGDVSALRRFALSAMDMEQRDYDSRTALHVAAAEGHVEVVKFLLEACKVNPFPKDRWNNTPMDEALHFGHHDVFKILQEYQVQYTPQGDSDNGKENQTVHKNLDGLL
#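 Coupled fluorescence readout: glutamate oxidase/HRP/Amplex Red detect glutamate formed by hKGA from L-glutamine (1 mM solution added). Buffer 45 mM KH2PO4 pH 8.2, 0.02% Tween-20; reads at t0 and 30 min RT.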
# JMJD2A Tudor: qHTS Assay for Inhibitors of JMJD2A-Tudor Domain. Lysine-specific demethylase 4A (Homo sapiens), O75164. AlphaScreen JMJD2A-Tudor / H3K4me3 peptide binding. Potency, µM (titrated, usually from 114 µM), without a hit: top-dose activity change, negative = inhibition, usual class: inhibitors. actives 4.4% (n = 390,000). AID 504339, 2011; also: % is scaled to controls: 0 for no effect and ±100 for the full control effect; nearly all actives have a fitted effect of over 50% in size
# Starred values were filed as active, the others as inactive; ? = inconclusive; / = no result given; ! = not confirmed by another sample; [ ] = remark or other dose. Calls follow the shape of the dose curve; as a rule, active = well fitted curve in the direction sought with a large enough effect; inconclusive = small, poorly fitted or top-dose-only effect, or another doubt; inactive = no such curve, though single readings can be large; an effect the other way counts as inactive or inconclusive. Potency is read from the fitted curve at half-maximal effect.
SMILES,BAZ2B block,G9a inh,HP1b chromo inh,GLS inhibitor,JMJD2A Tudor
COc1cc(/C=N/Nc2ccc(Cl)c(C(=O)O)c2)ccc1OC(=O)c1cccs1,?,25µM*,-7%,40%,?
CCOc1cnn(Cc2ccccc2)c(=O)c1SCc1ccccc1,24%,18%[59 µM],57%,9%,5%
Nc1ccccc1Nc1cc(-c2ccccc2)nn1-c1ccccc1,35µM*,32µM*,?,5%,32µM*
COc1cccc(CNC(=O)c2cccc(N3CCCS3(=O)=O)c2)c1,2%,-13%[59 µM],22%,0%,-7%
CC(=O)COC(=O)C1CCN(S(=O)(=O)c2cc([N+](=O)[O-])ccc2Cl)CC1,50µM*,?,17%,?,56µM*
O=C1O[C@@H](c2ccccc2)C[C@@H](O)C(=O)CCc2ccccc21,/,/,/,6%,/
C/C(=N\NC(=O)c1ccccc1C)c1cccc([N+](=O)[O-])c1,-18%,-1%[59 µM],9%,0%,-7%
N#Cc1c(N)sc2c1CCCCCC2,?,18µM*,?,-4%,?
CCOC(=O)c1ccc(NC(=O)c2nc[nH]c2C(=O)N(CC)CC)cc1,-2%,?,37%,2%,-25%
N#CCCN1CCN(S(=O)(=O)c2ccc(S(=O)(=O)NC3CCCC3)cc2)CC1,7%,35µM*,36%,1%,-6%
COC(=O)/C(C#N)=C/c1ccc(OC(=O)c2ccccn2)cc1,7.1µM*,7.9µM*,44%,10%,8.9µM*
CCN(CC)S(=O)(=O)c1cccc(NC(=O)C2SC(=Nc3ccc(C)cc3C)C(C(=O)NCC3CCCO3)=C2N)c1 (stereo not given),-32%,18%[12.7 µM],22%,-9%,-33%
COCCn1c(=O)c(-c2ccc(OC)cc2)nc2cnc(OC)nc21,/,0%[12.7 µM],/,/,/
O=C(Nc1nc2c(s1)CCc1ccccc1-2)c1cccs1,8%,?,51%,15%,-7%
CC12CCC(C(=O)N(CCCCN3CCN(c4ccccn4)CC3)C1=O)C2(C)C (stereo not given),-38%,-6%[0.501 µM],24%,1%,-7%
CCOc1ccc(/C=C2\SC(=S)N(CCC(=O)O)C2=O)cc1,-22%,4%,10%,17%,-23%
Cc1ccc(Cl)cc1N1CCN(c2nc3ccccc3c3nc(-c4cccnc4)nn23)CC1,2%,?,18%,-19%,5%
O=C(NCc1ccco1)c1nc2nc(-c3cccs3)cc(C(F)(F)F)n2n1,?,45µM*,8%,-5%,-18%[57.1 µM]
CN1CCN(c2ccc(NC(=O)c3ccc(-c4ccc(Br)cc4)o3)cc2)CC1,25µM*,32µM*,?,0%,35µM*
CSc1ccccc1-c1nnc(NC(=O)Cc2ccccc2)o1,-13%,44%[59 µM],45%,-1%,3%
CC1(C)Cc2c(ccc3ccccc23)/C(=C/C(=O)N2CCCCC2)N1,50µM*,?,-12%,1%,-58%
Nc1c(-c2cccc([N+](=O)[O-])c2)nc2ccccn12,?,79µM*,-12%,19%,-35%
O=C(O)c1ccn(Cn2cnc3ccccc32)n1,?,?,4%,-1%,22µM*
Cc1scc(-c2n[nH]c(=S)n2Cc2ccccc2)c1C,-31%,1.6µM*,21%,17%,-5%
Fc1ccccc1Nc1nc2c(s1)CCc1ccccc1-2,?,6.3µM*,/,/,/
SMILES,BAZ2B block,G9a inh,HP1b chromo inh,GLS inhibitor,JMJD2A Tudor
CC(Oc1ccccc1)C(=O)Nc1ccc(S(=O)(=O)N2CCN(C)CC2)cc1 (stereo not given),2%,?,1%,-1%,-10%
COc1ccc(C(=O)N/N=C/c2cc3ccccc3[nH]c2=S)cc1,?,0.71µM*,-5%,4%,3.2µM*
CCc1nnc(NS(=O)(=O)c2ccc(NC(=S)NC(=O)/C=C/c3ccccc3)cc2)s1,?,?,-29%,-22%,79µM*
O=c1c2sc3ccccc3c2n(Cc2ccccc2F)c(=O)n1Cc1ccccc1,2%,1%[59 µM],44%,-3%,9%
CC(=O)NC(=O)Nc1sc(=S)n(C)c1C,-3%,?,15%,13%,-14%
COCc1ccc(C(=O)NC2CCCc3c2cnn3-c2cc(C)cc(C)c2)s1 (stereo not given),4%,/,42%,2%,-24%
O=C(NC1c2ccccc2-c2ccccc21)c1ccco1,9%,9%,-14%,12%,56µM*
COc1ccc2c(c1)CCc1sc(NC(=O)c3cccc(Br)c3)nc1-2,0%,10µM*,-14%,5%,?
C=Cc1c(C)c2cc3nc(cc4[nH]c(cc5nc(cc1[nH]2)C(C)=C5CCC(=O)O)c(CCC(=O)OC)c4C)[C@@]1(C)C3=CC=C(C(=O)OC)[C@H]1C(=O)OC (tested in a mixture with another compound),/,329%[12.7 µM],/,?,/
Cc1c(C(=O)OCC(=O)NCC2CCCO2)cccc1[N+](=O)[O-] (stereo not given),-10%,-3%,15%[57 µM],9%,-8%
CCOC(=O)c1cccc(NS(=O)(=O)c2ccc3[nH]c4c(c3c2)CCCC4)c1,40µM*,14µM*,?,10%,28µM*
O=C(NCCc1ccc(Cl)cc1)c1cc(-c2ccccn2)nc2ccccc12,-21%,18%[59 µM],-1%,4%,22µM*
C=C(C1=CCN(S(=O)(=O)C(C)(C)C)[C@@H]1CCO)c1ccccc1,/,/,8%,2%,-27%
COc1ccc(/C=C2/SC(=S)N(c3ccc(S(=O)(=O)Nc4nccs4)cc3)C2=O)cc1,?,-49%,20µM*,-1%,16µM*
CCOc1ccccc1NC1=C(OC)C(=O)C(Nc2ccccc2OCC)=C(OC)C1=O,/,/,8.9µM*,11%,7.1µM*
O=c1nc(Nc2cccc(Cl)c2)oc2cc(Cl)oc(=O)c12,?,50µM*,33%,-2%,-22%
Cc1cc2oc(C(=O)N(Cc3ccc(N(C)C)cc3)CC3CCCO3)c(C)c2cc1C (stereo not given),14µM*,14µM*,?,3%,13µM*!
Cc1ccc(S(=O)(=O)N2CCOCC2)cc1C(=O)Nc1nc(-c2ccccn2)cs1,/,/,?,-4%,40µM*
